High-throughput results deposited in PubChem BioAssay by several laboratories.
NALP1 yeast inh – NALP1 inhibition | S. cerevisiae NALP1/ASC/caspase-1 growth, X-gal OD620, 72 h | inhibition, % at 10 µM | hit rate 0.61% among 280,000 | AID 2071; in the data active means inhibition mostly above about 24%, no sharp cut-off; inactive means mostly below about 32%
PolyA inh – yeast polyadenylation inhibition; activity score, % at 12 µM; S. cerevisiae SKY197-pL101 polyadenylation reporter, beta-gal luminescence; efflux-impaired pdr1/pdr3 knockout yeast; score 100 = 6 SD above DMSO; hit rate 0.02% among 300,000; AID 1875;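 active means lowest replicate activity score at least 50, where 100 means six control SD above control mean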;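 further: yeast exposed to compound for 9 h at 30 °C; higher score means more reporter readthrough which indicates perturbed polyadenylation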
APOBEC3G inh – inhibitors of human APOBEC3G DNA deaminase; Q9HC16; recombinant A3G, ssDNA deamination FAM/TAMRA fluorescence; inhibition, % at 20 µM; hit rate 0.28% among 330,000; AID 493012;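 active means inhibition of at least 40% at 20 µM, with no more than 30% in the related APOBEC3A deaminase screen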
A3A deaminase – human APOBEC3A DNA deaminase inhibition | P31941 | recombinant A3A, FAM/TAMRA ssDNA deamination fluorescence | inhibition, % at 20 µM | hit rate 0.41% among 330,000;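 active means at least 40% inhibition at 20 µM here, with at most 30% in a related deaminase screen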
APOBEC3G confirm – confirmation of human APOBEC3G DNA deaminase inhibitors; inhibition, % at 20 µM; shares compounds with APOBEC3G inh; AID 493152; hit rate 72% among 890; recombinant A3G ssDNA deaminase, UDG/FAM-TAMRA fluorescence;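 active means inhibition reaching a set limit in any replicate at 20 µM, the limit being 80% of the first screen's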
UDG ctr A3G – E. coli UDG inhibition in APOBEC3G counter-screen | shares compounds with APOBEC3G inh | 710 tested, under 10 active | UDG counterscreen, FAM/TAMRA oligo fluorescence | inhibition, % at 20 µM;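 active means compounds giving 40% or more inhibition at 20 µM in any one of the three replicates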;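 further: inhibitors lower the FAM signal released by uracil excision and alkaline cleavage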
Target sequence (P12295 whole entry, looked up): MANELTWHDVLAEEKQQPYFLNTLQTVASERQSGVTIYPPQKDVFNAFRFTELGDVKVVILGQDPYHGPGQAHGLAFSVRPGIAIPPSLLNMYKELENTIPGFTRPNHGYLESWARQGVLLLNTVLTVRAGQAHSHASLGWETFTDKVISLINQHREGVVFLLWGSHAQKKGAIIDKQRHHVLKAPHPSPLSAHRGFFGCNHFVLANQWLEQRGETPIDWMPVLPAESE
Each line names hits and unclear results; the compound was inactive in the other large screens (follow-up assays come after a bar, where shown). Compounds with a hit are over-represented: about 1.2% of the library has one in this group of screens.

CC(Sc1ccc2nnc(-c3ccc(F)cc3)n2n1)C(=O)O (stereo not given)	APOBEC3G inh 42.0 | APOBEC3G confirm 52.0 | UDG ctr A3G inactive
CCCCCCNC(=O)N[C@H](C(=O)NCCC[C@H]1CN2C(=NC[C@H]2C)N1CCC(c1ccccc1)c1ccccc1)C(C)O (stereo not given in full)	APOBEC3G inh 78.0 (no result: NALP1 yeast inh, PolyA inh) | APOBEC3G confirm 72.5
S=c1[nH]nc(C2CCCCC2)n1/N=C/c1ccncc1	APOBEC3G inh 48 | APOBEC3G confirm 68 | UDG ctr A3G inactive
Cc1ccccc1-c1nn(-c2ccc(F)cc2F)cc1CNCC(C)O (stereo not given)	none
CCN(CC)S(=O)(=O)c1cccc(-c2n[nH]c(=S)n2C)c1	APOBEC3G inh 46 | APOBEC3G confirm 69 | UDG ctr A3G inactive
COC(=O)c1sc(=S)n(-c2cccc(Cl)c2)c1N	APOBEC3G inh 54 | APOBEC3G confirm 30 | UDG ctr A3G inactive
O=C(O)c1cc2nc(-c3ccc(F)cc3)cc(C(F)(F)F)n2n1	none
CN(Cc1ccccc1)C(=O)c1ccc(S(=O)(=O)N(C)c2ccccc2)cc1	none (no result: NALP1 yeast inh, PolyA inh)
CC(C(=O)NCc1ccccc1)N1C(=O)c2ccccc2C1=O (stereo not given)	none
COc1ccccc1N(C)S(=O)(=O)c1ccc(C(=O)OCC(=O)Nc2ccc(C(N)=O)cc2)cc1	none (no result: NALP1 yeast inh, PolyA inh)
O=[N+]([O-])c1ccc(/C=N/n2c(-c3cccnc3)n[nH]c2=S)cc1	APOBEC3G inh 63 | APOBEC3G confirm 62 | UDG ctr A3G inactive
